Experimental data reported in PubChem BioAssay (NCI).
About 79,000 compounds went through this panel and 15% of them were active in at least one assay; those are over-represented in the sample as a whole. Calls of active or inactive are those of the source. Rule as the data show it: active = growth inhibition above about 70%; inactive = the rest.

Key:
[1] = NCI Yeast Anticancer Drug Screen. Data for the rad52 strain (AID 147);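 also: 0% = growth of vehicle-treated control cultures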; details: S. cerevisiae rad52 mutant growth inhibition, active compounds read high
Summary of the method: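 Compounds are applied to a genetically defined yeast strain lacking normal DNA damage repair, and inhibition of growth is expressed relative to cultures given vehicle only.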

[2] = NCI Yeast Anticancer Drug Screen. Data for the wt1 strain (AID 149);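 also: 0% = growth of vehicle-treated wt1 cultures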; details: S. cerevisiae wt1 strain (SPY 50644) growth inhibition, active compounds read high
Summary of the method: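 wt1 strain grown with compound or vehicle; inhibition taken from the growth difference.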

[3] = NCI Yeast Anticancer Drug Screen. Data for the rad50 strain (AID 155);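 also: 0% = growth of vehicle-only cultures of the same strain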; details: S. cerevisiae rad50 strain growth inhibition, active compounds read high
Summary of the method: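 DNA repair mutant yeast, compound exposure, growth read-out; inhibition is taken relative to vehicle.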

[4] = NCI Yeast Anticancer Drug Screen. Data for the mec2-1 strain (AID 157); details: S. cerevisiae mec2-1 strain, active compounds read high
Summary of the method: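 Strain: mec2-1 (DNA repair/cell cycle alteration). Compound exposure, then growth measured; inhibition expressed relative to vehicle.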

[5] = NCI Yeast Anticancer Drug Screen. Data for the rad14 strain (AID 159);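 also: 0% = growth of vehicle-treated control cultures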; details: S. cerevisiae rad14 strain growth inhibition, active compounds read high
Summary of the method: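 DNA repair-defective yeast, compound-exposed; % growth inhibition derived by comparison with vehicle-treated controls.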

[6] = NCI Yeast Anticancer Drug Screen. Data for the sgs1 mgt1 strain (AID 161);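 also: 0% = growth of cultures given vehicle only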; details: S. cerevisiae sgs1 mgt1 strain, active compounds read high
Summary of the method: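 Inhibition of yeast growth, normalised to vehicle-treated controls, is reported for a strain bearing genetic alterations in DNA damage repair.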

[7] = NCI Yeast Anticancer Drug Screen. Data for the CLN2oe strain (AID 163);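 also: 0% = growth of vehicle-only control cultures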; details: S. cerevisiae CLN2oe strain, active compounds read high
Summary of the method: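 Growth of a genetically modified yeast strain is measured after compound exposure and compared with cultures given vehicle alone.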

[8] = NCI Yeast Anticancer Drug Screen. Data for the cln2 rad14 strain (AID 165);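 also: 0% = growth equal to vehicle treated cultures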; details: S. cerevisiae cln2 rad14 strain, active compounds read high
Summary of the method: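 Compounds are applied to the cln2 rad14 yeast strain, and growth is then compared with that of vehicle-treated cultures to give inhibition.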

[9] = NCI Yeast Anticancer Drug Screen. Data for the bub3 strain (AID 167); details: S. cerevisiae bub3 mutant strain, active compounds read high
Summary of the method: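 In this screen, a yeast mutant lacking normal mitotic checkpoint function is challenged with compound. Relative growth versus vehicle gives the inhibition value.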

[10] = NCI Yeast Anticancer Drug Screen. Data for the wt2 strain (AID 169);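 also: 0% = growth of vehicle-treated yeast cultures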; details: S. cerevisiae wt2 strain growth inhibition, active compounds read high
Summary of the method: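 This strain belongs to a panel of yeast strains with defined genetic alterations in DNA damage repair or cell cycle control. Compounds are applied, and growth inhibition is measured against vehicle-treated cultures.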

[11] = NCI Yeast Anticancer Drug Screen. Data for the mlh1 strain (AID 171);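 also: 0% = growth of vehicle-treated control cultures of the same strain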; details: S. cerevisiae mlh1 strain growth inhibition, active compounds read high
Summary of the method: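 Growth of the mutant yeast strain after compound exposure, expressed as inhibition relative to vehicle-only controls.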

[12] = NCI Yeast Anticancer Drug Screen. Data for the sgs1 strain (AID 173);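 also: 0% = growth of vehicle-only control cultures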; details: S. cerevisiae sgs1 mutant, active compounds read high
Summary of the method: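 Growth of a yeast strain bearing a defined genetic alteration is measured after compound treatment. Inhibition is expressed relative to vehicle-only controls.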

[13] = NCI Yeast Anticancer Drug Screen. Data for the mlh1 rad18 strain (AID 175); details: S. cerevisiae mlh1 rad18 strain growth inhibition, active compounds read high
Summary of the method: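 Read-out is yeast growth inhibition, calculated against vehicle-only controls. The compound was applied to a strain engineered with DNA damage repair alterations.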

[14] = NCI Yeast Anticancer Drug Screen. Data for the rad18 strain (AID 177); details: S. cerevisiae rad18 mutant growth inhibition, active compounds read high
Summary of the method: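 Growth of the mutant yeast strain after compound exposure, normalised to vehicle-only cultures.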

[15] = at 5.0 µM (retest, dose inferred, filed as 0.5)
[16] = at 50.0 µM (retest, dose inferred, filed as 5.0)

Measured: growth inhibition

Oc1ccccc1N=Cc1ccc(Cl)cc1
active: [3]; at 100.0 µM 82% | [9]; at 11.0 µM 70% | [9]; at 33.0 µM 78% | [9]; [16] 73% | [9]; at 50.0 µM 71.5% | [9]; at 100.0 µM 81% | [14]; at 100.0 µM 87%
inactive: [1]; at 1.2 µM 5% | [1]; at 3.7 µM 10% | [1]; at 11.0 µM 20% | [1]; at 33.0 µM 29% | [1]; at 100.0 µM 39% | [2]; at 1.2 µM 14% | [2]; at 3.7 µM 12% | [2]; at 11.0 µM 10% | [2]; at 33.0 µM 15% | [2]; at 100.0 µM 17% | [3]; at 1.2 µM 9% | [3]; at 3.7 µM 54% | [3]; [15] 16% | [3]; at 11.0 µM 42% | [3]; at 33.0 µM 59% | [3]; [16] 26% | [3]; at 50.0 µM 32% | [4]; at 1.2 µM 17% | [4]; at 3.7 µM 16% | [4]; [15] -23% | [4]; at 11.0 µM 18% | [4]; at 33.0 µM 22% | [4]; [16] 24% | [4]; at 50.0 µM 29.1% | [4]; at 100.0 µM 40% | [5]; at 1.2 µM 5% | [5]; at 3.7 µM 5% | [5]; at 11.0 µM 11% | [5]; at 33.0 µM 20% | [5]; at 100.0 µM 34% | [6]; [15] 20% | [6]; [16] 24% | [6]; at 50.0 µM 25.6% | [7]; at 1.2 µM -4% | [7]; at 3.7 µM -2% | [7]; at 11.0 µM -1% | [7]; at 33.0 µM 1% | [7]; at 100.0 µM 9% | [8]; [15] 2% | [8]; [16] 14% | [8]; at 50.0 µM -9.8% | [9]; at 1.2 µM 33% | [9]; at 3.7 µM 55% | [9]; [15] 56% | [10]; at 1.2 µM 14% | [10]; at 3.7 µM 16% | [10]; at 11.0 µM 4% | [10]; at 33.0 µM 8% | [10]; at 100.0 µM 13% | [11]; at 1.2 µM 12% | [11]; at 3.7 µM 10% | [11]; at 11.0 µM 11% | [11]; at 33.0 µM 18% | [11]; at 100.0 µM 27% | [12]; at 1.2 µM 17% | [12]; at 3.7 µM 13% | [12]; at 11.0 µM 19% | [12]; at 33.0 µM 23% | [12]; at 100.0 µM 29% | [13]; [15] 41% | [13]; [16] 53% | [13]; at 50.0 µM 60.5% | [14]; at 1.2 µM 17% | [14]; at 3.7 µM 30% | [14]; at 11.0 µM 43% | [14]; at 33.0 µM 64%
